The source made the active and inactive calls. Rule for the calls: active = hit-call score of the fitted dose curve at least 0.9, where 1 is the maximum; inactive = score below 0.9.
read-out: Cytochrome P450 4A22 (Homo sapiens) (UniProt Q5TCH4); assay: LTEA_HepaRG_CYP4A22: Life Technologies and Expression Analysis (LTEA) Assay for Cytochrome P450 4A22 (CYP4A22) using HepaRG (AID 2283495); details: mRNA level, 48 h; actives raise or lower the signal
Summary of the method: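 Readout is CYP4A22 transcript induction or loss, quantified by qRT-PCR and normalized to ACTB, GAPDH and POLR2A. Human HepaRG cells receive test chemicals for 48 h at eight half-log concentrations from 100 uM in 0.5% DMSO.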

| SMILES | outcome | AC50 |
| --- | --- | --- |
| O=C1c2ccccc2C(=O)N1CCc1noc(-c2ccc(CN3CCCCCC3)s2)n1 | inactive |  |
| CC(C)(C)c1cc(/C=C2\SC(N)=NC2=O)cc(C(C)(C)C)c1O | inactive |  |
| CCCCOC(=O)c1ccc(O)cc1 | inactive |  |
| O=c1c(-c2ccc(O)cc2)coc2cc(O)cc(O)c12 | inactive |  |
| O=C(O)c1ccccc1C(=O)OCc1ccccc1 |  | 23.4 µM (active) |
| CCN(Cc1cccc(S(=O)(=O)O)c1)c1ccc(C(=C2C=CC(=[N+](CC)Cc3cccc(S(=O)(=O)O)c3)C=C2)c2ccccc2S(=O)(=O)[O-])cc1 | inactive |  |
| O=CCCCC=O | inactive |  |
| c1ccc2ccccc2c1 | inactive |  |
| O=C=NCCCCCCN=C=O | inactive |  |
| CO[C@H]1/C=C/O[C@@]2(C)Oc3c(C)c(O)c4c(O)c(c(/C=N/N5CCN(C)CC5)c(O)c4c3C2=O)NC(=O)/C(C)=C\C=C\[C@H](C)[C@H](O)[C@@H](C)[C@@H](O)[C@@H](C)[C@H](OC(C)=O)[C@@H]1C | inactive |  |
| OC12N=C(c3ccccc3)SC1Cc1cc(Cl)ccc12 (stereo unspecified) |  | 63.2 µM (active) |
| Clc1ccccc1C(c1ccccc1)(c1ccccc1)n1ccnc1 |  | 15.7 µM (active) |
| CCCC(=O)OCCC(C)C | inactive |  |
| Cc1cn([C@H]2C[C@H](N=[N+]=[N-])[C@@H](CO)O2)c(=O)[nH]c1=O | inactive |  |
| c1ccc(C[n+]2cccc3ccccc32)cc1 |  | 22.6 µM (active) |
| Cc1oc2c(NC(=O)c3c(Cl)cccc3Cl)cccc2c1C(C)(C)O |  | 31.5 µM (active) |
| CC/C(=C(/CC)c1ccc(O)cc1)c1ccc(O)cc1 | inactive |  |
| CC(C)(c1cc(Br)c(O)c(Br)c1)c1cc(Br)c(O)c(Br)c1 | inactive |  |

| SMILES | outcome | AC50 |
| --- | --- | --- |
| NCc1cccc(C2CCN(C(=O)c3ccc(C#Cc4ccccc4F)o3)CC2)c1 |  | 81 µM (active) |
| O=C(O)Cn1c(=O)n(Cc2ccc(Br)cc2F)c(=O)c2ccc(Cl)cc21 | inactive |  |
| CC1=CC(=O)/C(=C(/C)O)C(=O)O1 | inactive |  |
| O=C(O)c1ccccc1-n1cc(C(=O)O)c(=O)c2cc(Nc3c(F)cc(F)cc3Cl)c(Cl)cc21 | inactive |  |
| CN1C(=O)CC[C@H]1c1cccnc1 | inactive |  |
| Oc1ccccc1 | inactive |  |
| CN(C)c1ccc(C(=C2C=CC(=[N+](C)C)C=C2)c2ccc(N(C)C)cc2)cc1 |  | 3.65 µM (active) |
| O=C(OCCCCCCOC(=O)c1ccccc1)c1ccccc1 | inactive |  |
| O=c1ccc2ccccc2o1 | inactive |  |
| CCCCOC(=O)CC(CC(=O)OCCCC)(OC(C)=O)C(=O)OCCCC | inactive |  |
| O=C(Nc1ccc(Cl)cc1)Nc1ccc(Cl)c(Cl)c1 |  | 24.2 µM (active) |
| CC(O)CC(C)(C)O (stereo unspecified) | inactive |  |
| CCCCCCCCOC(=O)c1cc(O)c(O)c(O)c1 | inactive |  |
| CC[C@H](NC(=O)c1cc(F)ccc1NS(=O)(=O)c1cccc2cccnc12)c1ccccc1 |  | 22.8 µM (active) |
| CN(C)C(=O)C1(N2CCCCC2)CCN(CC[C@@]2(c3ccc(Cl)c(Cl)c3)CN(C(=O)c3ccccc3)CCO2)CC1 | inactive |  |
| CC1(C)NC(=O)N(c2ccc([N+](=O)[O-])c(C(F)(F)F)c2)C1=O |  | 67.4 µM (active) |
| CCCCCCCCCCCC[N+](C)(C)C | inactive |  |
| Cc1ccc2oc(CN(Cc3ccccc3)C(=O)Nc3c(F)cc(F)cc3F)c(-c3ccc(Cl)cc3)c2c1 |  | 44.2 µM (active) |

Source: PubChem BioAssay (EPA / NIEHS)
